Here are results for six molecules from PubChem BioAssay (EPA / NIEHS).

SMILES strings stand for the structures. The source made the active and inactive calls. How the source made its calls: active means hit-call score of the fitted dose curve at least 0.9, where 1 is the maximum; inactive means score below 0.9.

Holding throughout (conditions): mRNA level, 48 h; actives raise or lower the signal
Read-out in test [1]: ABC Transporter (ABCC3), ABCC3 (gene 8714)
Briefly: LTEA_HepaRG_ABCC3: Life Technologies and Expression Analysis (LTEA) Assay for ABC Transporter (ABCC3) using HepaRG (AID 2283462). Put shortly: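 HepaRG cells in serum-free induction medium were exposed for 48 h in duplicate to 8-point half-log concentrations topping at 100 uM in 0.5% DMSO. ABCC3 mRNA was measured by qRT-PCR normalized to ACTB, GAPDH and POLR2A, with bidirectional fitting versus DMSO.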

Read-out in test [2]: ABC Transporter (ABCB11), ABCB11 (gene 8647)
Briefly: LTEA_HepaRG_ABCB11: Life Technologies and Expression Analysis (LTEA) Assay for ABC Transporter (ABCB11) using HepaRG (AID 2283463). Put shortly: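 ABCB11 transcript levels are read by Fluidigm TaqMan qRT-PCR after 48 h chemical treatment of human HepaRG cells. Concentrations span 100 uM downward in half-log steps with 0.5% DMSO; gain or loss is fitted against DMSO controls.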

Read-out in test [3]: Broad substrate specificity ATP-binding cassette transporter ABCG2 (Homo sapiens) (UniProt Q9UNQ0)
In words: LTEA_HepaRG_ABCG2: Life Technologies and Expression Analysis (LTEA) Assay for ABC Transporter (ABCG2) using HepaRG (AID 2283465). Put shortly:
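Read-out is ABCG2 mRNA induction or loss quantified by qRT-PCR after 48 h chemical treatment of human HepaRG cells, normalized to three housekeeping genes. Concentrations reached 100 uM top in half-log steps; fitting was bidirectional against 0.5% DMSO.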

Read-out in test [4]: ATP-citrate lyase (ACLY), ACLY (gene 47)
In words: LTEA_HepaRG_ACLY: Life Technologies and Expression Analysis (LTEA) Assay for ATP-citrate lyase (ACLY) using HepaRG (AID 2283466). The method in brief:
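HepaRG, 48 h exposure, 8-pt half-log dilutions (top 100 uM), 0.5% DMSO. Readout: ACLY mRNA, TaqMan qRT-PCR, housekeeping-normalized (ACTB/GAPDH/POLR2A). Bidirectional curve fit vs DMSO.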

Read-out in test [5]: Peroxisomal acyl-coenzyme A oxidase 1 (ACOX1) gene, ACOX1 (gene 51)
Briefly: LTEA_HepaRG_ACOX1: Life Technologies and Expression Analysis (LTEA) Assay for Peroxisomal acyl-coenzyme A oxidase 1 (ACOX1) gene using HepaRG (AID 2283467). The method in brief: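 Measured by qRT-PCR against three housekeeping genes: ACOX1 transcript change in human HepaRG cells after 48 h dosing. Concentrations ran up to 100 uM in half-log steps. Curves were fitted bidirectionally relative to 0.5% DMSO.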

Read-out in test [6]: Alkaline Phosphatase, Placental (ALPP) gene, ALPP (gene 250)
Briefly: LTEA_HepaRG_ALPP: Life Technologies and Expression Analysis (LTEA) Assay for Alkaline Phosphatase, Placental (ALPP) gene using HepaRG (AID 2283468). The method in brief: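 Differentiated human HepaRG cells were plated and cultured 48 h, then exposed in duplicate for 48 h in serum-free induction medium to eight half-log concentrations from 100 uM in 0.5% DMSO. ALPP mRNA was measured by TaqMan qRT-PCR, normalized to ACTB, GAPDH, POLR2A.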

Read-out in test [7]: Bcl-2 (BAX) gene, BAX (gene 581)
Briefly: LTEA_HepaRG_BAX: Life Technologies and Expression Analysis (LTEA) Assay for Bcl-2 (BAX) gene using HepaRG (AID 2283470). The method in brief:
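Concentration-response endpoint fitted in both directions relative to 0.5% DMSO vehicle. Human HepaRG cultures receive test chemicals for 48 h at up to 100 uM; BAX mRNA is quantified by qRT-PCR against housekeeping genes.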

Read-out in test [8]: Alpha-fetoprotein (AFP) gene, AFP (gene 174)
In words: LTEA_HepaRG_AFP: Life Technologies and Expression Analysis (LTEA) Assay for Alpha-fetoprotein (AFP) gene using HepaRG (AID 2283472). The method in brief: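 After a 48 h plating period, cells are moved to serum-free induction medium and dosed in duplicate (100 uM maximum, half-log dilutions, 0.5% DMSO) for another 48 h. Total RNA goes to TaqMan qRT-PCR; AFP signal is housekeeping-normalized.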

Read-out in a further test: BCL2L11 (gene 10018)
Briefly: LTEA_HepaRG_BCL2L11: Life Technologies and Expression Analysis (LTEA) Assay for Bcl-2 (BCL2L11) gene using HepaRG (AID 2283473). Put shortly: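 Differentiated human HepaRG cells in serum-free induction medium were exposed in duplicate for 48 h to eight concentrations (top 100 uM, half-log steps, 0.5% DMSO). BCL2L11 mRNA was quantified by TaqMan qRT-PCR, normalized to ACTB/GAPDH/POLR2A, bidirectional fit versus DMSO.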

Read-out in test [9]: Apoptosis regulator Bcl-2 (Homo sapiens) (UniProt P10415)
Briefly: LTEA_HepaRG_BCL2: Life Technologies and Expression Analysis (LTEA) Assay for Bcl-2 gene using HepaRG (AID 2283475). The method in brief:
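Expression change of BCL2 mRNA in HepaRG after 48 h dosing, quantified by TaqMan qRT-PCR against three endogenous controls. Concentration-response used eight points up to 100 uM, vehicle 0.5% DMSO.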

Read-out in test [10]: Bcl-2 (BID) gene, BID (gene 637)
In words: LTEA_HepaRG_BID: Life Technologies and Expression Analysis (LTEA) Assay for Bcl-2 (BID) gene using HepaRG (AID 2283476). Put shortly: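 Gain or loss of BID expression is fitted relative to 0.5% DMSO vehicle. Human HepaRG liver cells received a 48 h chemical exposure over an eight-point concentration range.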

Read-out in the next test: Caspase-3 (Homo sapiens) (UniProt P42574)
In words: LTEA_HepaRG_CASP3: Life Technologies and Expression Analysis (LTEA) Assay for cysteine-aspartic acid protease (CASP3) using HepaRG (AID 2283477). Put shortly: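 Differentiated human HepaRG cells in serum-free induction medium were exposed 48 h to 8-point half-log concentrations from 100 uM (0.5% DMSO vehicle). CASP3 mRNA was measured by qRT-PCR, normalised to ACTB, GAPDH and POLR2A, with bidirectional fitting against DMSO.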

Read-out in test [11]: Cytochrome P450 (CYP24A1), CYP24A1 (gene 1591)
In words: LTEA_HepaRG_CYP24A1: Life Technologies and Expression Analysis (LTEA) Assay for Cytochrome P450 (CYP24A1) using HepaRG (AID 2283478). Put shortly:
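Differentiated HepaRG cells, pre-cultured 48 h, were exposed in duplicate for 48 h in serum-free induction medium to 8 half-log concentrations (top 100 uM, 0.5% DMSO). CYP24A1 mRNA was quantified by TaqMan qRT-PCR, normalized to ACTB/GAPDH/POLR2A, fitted bidirectionally versus DMSO.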

Read-out in test [12]: Cytochrome P450 (CYP1A2), CYP1A2 (gene 1544)
Briefly: LTEA_HepaRG_CYP1A2: Life Technologies and Expression Analysis (LTEA) Assay for Cytochrome P450 (CYP1A2) using HepaRG (AID 2283479). Put shortly: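 Differentiated human HepaRG cells in serum-free induction medium were exposed in duplicate for 48 h to 8-point half-log concentrations up to 100 uM in 0.5% DMSO. CYP1A2 mRNA measured by qRT-PCR, normalized to ACTB, GAPDH, POLR2A; bidirectional fit vs DMSO.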

Read-out in test [13]: cysteine-aspartic acid protease (CASP8), CASP8 (gene 841)
Briefly: LTEA_HepaRG_CASP8: Life Technologies and Expression Analysis (LTEA) Assay for cysteine-aspartic acid protease (CASP8) using HepaRG (AID 2283480). The method in brief:
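HepaRG, 48 h exposure, duplicate wells; 8 conc, half-log from 100 uM, 0.5% DMSO. Serum-free induction medium. CASP8 mRNA by TaqMan qRT-PCR, norm. ACTB/GAPDH/POLR2A; gain/loss fitted vs DMSO.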

Read-out in test [14]: ABC Transporter (ABCC2), ABCC2 (gene 1244)
In words: LTEA_HepaRG_ABCC2: Life Technologies and Expression Analysis (LTEA) Assay for ABC Transporter (ABCC2) using HepaRG (AID 2283464). Put shortly:
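HepaRG cells were plated 48 h, switched to serum-free induction medium, then exposed in duplicate for 48 h to 8 concentrations (top 100 uM, half-log steps, 0.5% DMSO). ABCC2 mRNA was measured by qRT-PCR normalized to ACTB/GAPDH/POLR2A; bidirectional fitting versus DMSO.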

Read-out in test [15]: adenosine kinase (ADK) gene, ADK (gene 132)
Briefly: LTEA_HepaRG_ADK: Life Technologies and Expression Analysis (LTEA) Assay for adenosine kinase (ADK) gene using HepaRG (AID 2283471). The method in brief:
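Read-out is ADK transcript level measured by qRT-PCR and normalised to three housekeeping genes. Cells are human HepaRG, dosed for 48 h at up to 100 uM in 0.5% DMSO. Gain or loss of signal is fitted against DMSO controls.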

Chain of Broad substrate specificity ATP-binding cassette transporter ABCG2 (Homo sapiens) (Q9UNQ0 whole entry, looked up): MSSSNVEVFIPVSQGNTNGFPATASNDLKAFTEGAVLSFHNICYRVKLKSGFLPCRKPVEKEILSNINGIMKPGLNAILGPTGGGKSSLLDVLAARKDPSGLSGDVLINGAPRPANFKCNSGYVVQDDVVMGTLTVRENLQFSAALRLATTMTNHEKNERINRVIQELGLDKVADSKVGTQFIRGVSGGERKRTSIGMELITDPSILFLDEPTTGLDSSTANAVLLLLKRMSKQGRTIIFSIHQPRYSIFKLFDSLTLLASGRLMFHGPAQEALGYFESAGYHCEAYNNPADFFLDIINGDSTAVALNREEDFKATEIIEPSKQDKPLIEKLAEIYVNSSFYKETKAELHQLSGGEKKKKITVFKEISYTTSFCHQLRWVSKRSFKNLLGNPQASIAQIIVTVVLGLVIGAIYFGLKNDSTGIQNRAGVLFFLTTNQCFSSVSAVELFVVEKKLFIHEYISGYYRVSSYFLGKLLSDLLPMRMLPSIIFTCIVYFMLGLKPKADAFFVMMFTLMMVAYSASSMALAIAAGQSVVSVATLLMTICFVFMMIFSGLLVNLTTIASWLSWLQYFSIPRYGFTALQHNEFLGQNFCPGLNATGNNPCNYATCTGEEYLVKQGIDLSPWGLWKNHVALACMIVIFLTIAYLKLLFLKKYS
Chain of Apoptosis regulator Bcl-2 (Homo sapiens) (P10415 whole entry, looked up): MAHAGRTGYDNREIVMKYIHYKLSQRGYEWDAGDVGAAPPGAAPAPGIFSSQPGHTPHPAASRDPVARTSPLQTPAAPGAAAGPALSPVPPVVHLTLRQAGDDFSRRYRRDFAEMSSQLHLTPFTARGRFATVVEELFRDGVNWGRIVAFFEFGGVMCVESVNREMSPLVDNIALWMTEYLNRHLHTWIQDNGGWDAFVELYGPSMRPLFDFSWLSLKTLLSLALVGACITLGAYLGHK
Chain of Caspase-3 (Homo sapiens) (P42574 whole entry, looked up): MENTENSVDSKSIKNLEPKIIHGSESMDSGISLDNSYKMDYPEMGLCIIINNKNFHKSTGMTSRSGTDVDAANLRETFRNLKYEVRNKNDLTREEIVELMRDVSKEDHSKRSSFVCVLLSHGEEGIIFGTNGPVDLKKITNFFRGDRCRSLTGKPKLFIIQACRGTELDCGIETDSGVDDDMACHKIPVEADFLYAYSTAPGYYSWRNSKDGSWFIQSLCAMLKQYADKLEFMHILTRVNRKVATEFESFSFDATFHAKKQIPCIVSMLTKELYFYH

As for `CCCCOC(=O)c1ccccc1`, the call in test [1], in test [2], in test [3], in test [4], in test [5] and in test [6] was inactive. The outcome (in test [7]; in test [8]; with BCL2L11 (gene 10018); in test [9]; in [10]; in the test with Caspase-3 (Homo sapiens)) was inactive. In addition, the molecule was called inactive in test [11], in test [12] and in test [13].
On to `O=C(O)c1ccc2c(c1)nc(C(=O)NC1CCN(C3CC3)CC1)n2Cc1cc(-c2ccc(Cl)s2)on1`, for which the result in test [1], in [2], in test [3], in [4], in test [5] and in test [6] was inactive. Besides, the molecule was classed as inactive (in test [7]; in test [8]; in the test with BCL2L11 (gene 10018); in test [9]; in test [10]; with Caspase-3 (Homo sapiens)). Also, the molecule was classed as inactive in [11], in test [12] and in test [13].
The AC50 is the concentration giving half of the maximal activity seen. For `CCCCCCCCCCCCCCCCOS(=O)(=O)O`, the molecule was classed as inactive in test [1], in test [3], in [4], in test [5], in [6] and in test [7]. Besides, the outcome (in the test with BCL2L11 (gene 10018); in test [9]; in [10]; in the test with Caspase-3 (Homo sapiens); in test [11]; in test [12]) was inactive. In test [13], the result was inactive. The values for the AC50 in test [2] and in [8] were 41.1 µM (active) and 41.2 µM (active), respectively.
Take `OCCOCCOCCO`: the molecule was called inactive in [1], in test [2], in test [3], in test [4], in test [5] and in test [6]. Moreover, the result (in [7]; in test [8]; in the test with BCL2L11 (gene 10018); in [9]; in test [10]; in the test with Caspase-3 (Homo sapiens)) was inactive. The result in test [11], in test [12] and in test [13] was inactive.
On to `C[C@]12C=CC(=O)C=C1CC[C@H]1[C@@H]3C[C@@H](O)[C@](O)(C(=O)CO)[C@@]3(C)C[C@H](O)[C@@]12F`, for which the result in [1], in [2], in [3], in test [4], in [5] and in test [6] was inactive. In addition, the result (in [7]; in test [8]; with BCL2L11 (gene 10018); in [9]; in test [10]; with Caspase-3 (Homo sapiens)) was inactive. The molecule was called inactive in test [11] and in [13]. In test [12], the AC50 was 50 µM (active).
As for `CCCOc1ccc(S(=O)(=O)N2CCN(CC)CC2)cc1-c1nc2c(CC)n(Cc3ccccn3)nc2c(=O)[nH]1`, the molecule was called inactive (in test [1]; in [3]; in test [5]; in test [7]; in [15]; with BCL2L11 (gene 10018)). In addition, the outcome (in test [9]; in [10]; with Caspase-3 (Homo sapiens); in [11]; in test [13]) was inactive. Moreover, the AC50 in test [2] is 27.7 µM (active); in [14], 5.49 µM (active); in [4], 80.2 µM (active); in test [6], 50 µM (active); in test [8] it was 26.9 µM (active); in [12] it was 79.4 µM (active).
